Screening data (PubChem)
This is a sample that favours compounds with a hit; in the whole collection about 21% have one here.
Pf growth 96h: inhibits malaria parasite growth, 96 h | Potency, µM (series often up to 28.7 µM), most hits filed as inhibitors | AID 504834 | actives 6.9% (n = 320,000) | P. falciparum luciferase reporter growth, 96 h
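Two parasite generations (96 h, 37 C, 5% CO2) of compound exposure in infected erythrocytes (0.05% parasitemia, 2% hematocrit). Luciferase-reporter P. falciparum; decreased luminescence indicates inhibited growth, aimed at apicoplast-acting delayed death.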
FBPA Giardia inh: blocks Giardia fructose-bisphosphate aldolase activity. purified Giardia FBPA. Potency, µM (top dose mostly 59.6 µM), hits mostly inhibitors. actives 0.71% (n = 290,000); further: nearly all actives have a fitted effect of over 55% in size
Target sequence (A8B2U2 whole entry, looked up): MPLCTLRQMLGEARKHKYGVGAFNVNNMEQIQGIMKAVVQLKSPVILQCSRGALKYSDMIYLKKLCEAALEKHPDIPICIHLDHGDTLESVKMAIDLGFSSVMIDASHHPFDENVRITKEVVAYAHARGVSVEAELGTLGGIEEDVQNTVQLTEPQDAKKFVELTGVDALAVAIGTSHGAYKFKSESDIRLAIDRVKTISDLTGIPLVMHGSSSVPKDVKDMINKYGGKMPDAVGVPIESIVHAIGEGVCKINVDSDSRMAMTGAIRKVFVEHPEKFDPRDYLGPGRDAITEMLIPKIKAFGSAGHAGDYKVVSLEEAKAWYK
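Giardia FBPA (40 nM reagent) was preincubated 10 min at RT with compound (up to 57.5 uM final), then substrate plus GAPDH/TPI/NAD/arsenate coupling system with diaphorase/resazurin was added; resorufin fluorescence (525/598 nm) was read after 20 min.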
NS1 inh: inhibitors of influenza NS1 protein function | Potency, µM (doses to about 46.1 µM) | actives 0.4% (n = 270,000) | AID 2326; calls by dose curve; further: actives are rising curves; nearly all actives have a fitted effect of over 50% in size
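In this qHTS, NS1 from influenza A is expressed in budding yeast, where it slows growth. Cells are switched from glucose to 2% galactose medium (pH 6.0, -URA), treated with compound, and growth recovery is read at OD600.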
CHX counter: counter-screen for Shiga toxin inhibitors: cycloheximide protein synthesis inhibition; cell reporter, cycloheximide protein synthesis inhibition counterscreen; max response, %; actives 12% (n = 300,000); in the data active means max response mostly above about 13%, no sharp cut-off; inactive means mostly below about 14%; further: read at 38.3 µM for the half of the compounds with a filed dose
Shiga inhibitor: inhibitors of Shiga toxin in Vero cells | Vero cells, Shiga toxin protein synthesis inhibition reporter | inhibition, % at 38.7 µM | actives 9.2% (n = 290,000) | AID 2315; in the data active means inhibition mostly above about 28%, no sharp cut-off; inactive means mostly below about 43%
Pf growth 48h: P. falciparum growth inhibition at 48 hours (one generation); P. falciparum luciferase growth in erythrocytes, 48 h; Potency, µM (titrated, usually from 28.7 µM), actives largely listed as inhibitors; actives 5.9% (n = 310,000)
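Luciferase-expressing parasites in RBCs, 2% Hct / 0.1% parasitemia final; RPMI 1640 + 0.5% Albumax; 37 C, 5% CO2, one generation; luminescence read-out, lower signal = inhibition.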
Of the large screens only hits and unclear results are named; the others gave an inactive call; ! = a repeat was not active. Unless noted, the call rests on the fitted dose curve; in most records, active means well fitted curve in the direction sought with a large enough effect; inconclusive means small, poorly fitted or top-dose-only effect, or another doubt; inactive means no such curve, though single readings can be large; an effect the other way counts as inactive or inconclusive.

CC(C)(C)NC(=S)NCc1ccco1	Pf growth 96h inconclusive, FBPA Giardia inh inconclusive, Pf growth 48h inconclusive
COc1cc(/C=C(\C#N)C(=O)NCC2CCCO2)ccc1OCC(=O)O (configuration not stated)	Pf growth 96h 2.33µM
COc1ccc(NC(=O)c2ccc3snnc3c2)cc1	CHX counter 46, Shiga inhibitor 64
Cc1ccc(C2=NOC(=O)/C2=C\C=C\c2ccccc2)cc1	Pf growth 96h 2.9µM
O=[N+]([O-])c1cccc(-c2cc3ccccc3[nH]2)c1	CHX counter 27
O=C(Cn1cnc2ccccc2c1=O)NCCC(=O)Nc1ccccc1C(F)(F)F	Pf growth 96h inconclusive
O=C(O)/C=C/c1ccc(S(=O)(=O)Nc2ccc(OCc3ccccc3)cc2)cc1	FBPA Giardia inh inconclusive, NS1 inh inconclusive
COC(=O)[C@]1(C)CCC[C@@]2(C)C3CC[C@@]4(C)C[C@]3(CCC21)CC(=O)N4Cc1ccc(OC)cc1 (some centres not stated)	Pf growth 96h 1.47µM, Pf growth 48h 1.65µM (no result: FBPA Giardia inh, NS1 inh, CHX counter, Shiga inhibitor)
O=C(O)c1ccccc1Nc1cccc(C(F)(F)F)c1	Pf growth 96h 2.39µM!, FBPA Giardia inh inconclusive
COc1cc(C(=O)Oc2ccccc2/C=N/NC(=O)c2ccc(C)cc2)cc(OC)c1OC	Pf growth 96h inconclusive, CHX counter 87, Shiga inhibitor 118, Pf growth 48h inconclusive
C=CCN1C(=O)C(CC(=O)Nc2ccc(OC)cc2)N(Cc2ccco2)C1=S (configuration not stated)	Pf growth 96h inconclusive
CCNc1nc(C)nc2c1oc1ccccc12	Pf growth 96h 0.66µM
Cc1ccc(NC2CCCN(C(=O)c3ccnc(Cl)c3)C2)cc1C (configuration not stated)	none (no result: FBPA Giardia inh)
Cc1ccc(S(=O)(=O)N(CC(=O)Nc2ccccc2)C(=O)N2CCN(C)CC2)cc1	none (no result: FBPA Giardia inh, NS1 inh, CHX counter, Shiga inhibitor)
O=C(CSc1nccn1Cc1ccco1)Nc1cccc(F)c1	CHX counter 27, Shiga inhibitor 39
O=C(COC(=O)c1cnccn1)NCCc1ccccc1	Pf growth 48h inconclusive
Cc1cc(C(=O)Nc2ccc(N3CCCC3)c(Cl)c2)ccc1[N+](=O)[O-]	Pf growth 96h 9.3µM, CHX counter 47, Shiga inhibitor 31
CN(C(=S)NC(=O)C1(C)CC1(Cl)Cl)c1ccccc1 (configuration not stated)	Pf growth 96h inconclusive (no result: Pf growth 48h)
C=CCOc1cccc(/C=N/NC(=O)CC(=O)NC2CCCCC2)c1	Pf growth 96h inconclusive (no result: FBPA Giardia inh)
COc1ccc(C(=O)Nc2ccc3nc(C)c(C)nc3c2)cc1	CHX counter 39, Shiga inhibitor 129
COc1ccc(S(=O)(=O)NCCSCc2ccc(Cl)cc2)cc1NC(C)=O	none (no result: FBPA Giardia inh, NS1 inh, CHX counter, Shiga inhibitor)
Cc1ccc(O)c(Nc2nc(-c3ccccc3)nc3ccccc23)c1	FBPA Giardia inh inconclusive, Pf growth 48h inconclusive (no result: Shiga inhibitor)
Cc1nc2cc(NC(=O)N3c4ccccc4CC3C)ccc2n1C (configuration not stated)	CHX counter 18.9, Shiga inhibitor 33.0 (no result: Pf growth 96h)
Cc1ccccc1C(=O)Nn1cnc2ccccc2c1=O	Pf growth 96h inconclusive, CHX counter 33, Shiga inhibitor 50 (no result: NS1 inh)
CN(CC(=O)Nc1ccc(F)c(F)c1)S(=O)(=O)c1cccs1	none
COc1cc(NS(=O)(=O)c2ccc(N/C=C\C(=O)c3ccc(OC)c(OC)c3)cc2)nc(OC)n1	Pf growth 96h inconclusive
CC(=O)c1nc2ccccc2n1S(=O)(=O)c1ccc(C)cc1	CHX counter 23
Cc1cc(C(=O)NC(C)CCc2ccccc2)ccc1[N+](=O)[O-] (configuration not stated)	CHX counter 18 (no result: Shiga inhibitor)
COc1ccccc1Nc1ncnc2c1c(C)c(C)n2CCO	CHX counter 42.1, Shiga inhibitor 60.8
COc1cc(O)c(C(CCN2CCOCC2)c2ccc(N(C)C)cc2)c(OC)c1 (configuration not stated)	Pf growth 96h 7.4µM, Pf growth 48h 4.7µM
O=C(c1ccc(OC2CCN(Cc3ccc(C(F)(F)F)cc3)CC2)cc1)N1CCCCC1	Pf growth 96h inconclusive, Pf growth 48h inconclusive
CSc1ccccc1OCc1cc(C(=O)N(C)C(C)c2ccccn2)no1 (configuration not stated)	Pf growth 96h inconclusive (no result: FBPA Giardia inh)
Cc1cc(C)[n+](C2C3CC4CC(C3)CC2C4)o1 (configuration not stated)	Pf growth 96h 1.85µM, Pf growth 48h inconclusive
O=C1C2CCCN2c2ccc(S(=O)(=O)N3CCOCC3)cc2N1Cc1cccc(C(F)(F)F)c1 (configuration not stated)	Pf growth 96h 0.52µM, NS1 inh inconclusive, Pf growth 48h 1µM
COc1ccc(Nc2oc(-c3ccc(F)cc3)nc2C#N)cc1	CHX counter 35, Shiga inhibitor 73
NC(=O)C1CCN(c2nc(-c3ccccc3C(F)(F)F)cs2)CC1	none (no result: FBPA Giardia inh, NS1 inh, CHX counter, Shiga inhibitor)
Cc1ccc2c(c1)Oc1ccc(NC(=O)CCCl)cc1C(=O)N2	Pf growth 96h 0.29µM, Pf growth 48h inconclusive (no result: NS1 inh)
CSc1nnc(-c2ccccc2N=Cc2c(C)[nH]n(-c3ccc4ccccc4c3)c2=O)c(=O)[nH]1	CHX counter 33
CCCC(c1nnnn1CC1CCCO1)N1CCN(c2nc3ccccc3s2)CC1 (configuration not stated)	Pf growth 48h 11.7µM
COc1ccc(-n2ccc(=O)c(C(=O)O)n2)cc1	none
O=C(CS(=O)CC(=O)N(c1cccc(F)c1)C(C(=O)NC1CCCCC1)c1ccco1)Nc1ccc(F)cc1 (configuration not stated)	Pf growth 96h inconclusive, Pf growth 48h inconclusive
COc1cc2nc(N3CCN(c4cc(C)ccc4C)CC3)nc(N)c2cc1OC	Pf growth 48h 1.9µM
Cc1nc2c([nH]c3ccccc32)c(=O)n1N	Pf growth 96h inconclusive, CHX counter 28 (no result: NS1 inh)
CCCCCCc1cc2cc(C(=O)OCC)c(=O)oc2cc1O	Pf growth 96h 1.5µM, Pf growth 48h 1.7µM
CC(=O)c1cccc(S(=O)(=O)N2CCC(c3nc4ccccc4[nH]3)CC2)c1	none
CSc1ccc(/C=C/C(=O)OCC(=O)N(C)CCC#N)cc1	CHX counter 19.9, Shiga inhibitor 31.2 (no result: NS1 inh)
Cn1c(SCC(=O)NCc2cccs2)nnc1-c1ccc(S(=O)(=O)N2CCCC2)cc1	Pf growth 96h 8.3µM, Pf growth 48h inconclusive
O=C(CCCc1cccs1)Nc1nccs1	none (no result: NS1 inh)
O=C(CN1C(=O)NC2(CCCC2)C1=O)Nc1ccccc1C(F)(F)F	NS1 inh inconclusive (no result: FBPA Giardia inh)
CC(C)c1ccc(/C=C2\CC/C(=C\C=N\N(C)C)C2=O)cc1	Pf growth 96h inconclusive, CHX counter 55, Shiga inhibitor 125 (no result: Pf growth 48h)
O=C(NCCCN1CCOCC1)c1ccc(CSc2ccc(Cl)cc2)cc1	Pf growth 96h inconclusive, Pf growth 48h inconclusive (no result: NS1 inh)
CC(/C=N/NC(=O)c1cccnc1)=C\c1ccco1	FBPA Giardia inh inconclusive, CHX counter 13.9 (no result: Pf growth 96h)
CC(C)=NOCc1cccc(-c2cc(-c3ccccc3)no2)c1	none (no result: Pf growth 96h, NS1 inh, CHX counter, Shiga inhibitor, Pf growth 48h)
COc1ccc(CCNC(=O)C(C)n2nc(C)n3c(cc4occc43)c2=O)cc1OC (configuration not stated)	Pf growth 96h 13µM (no result: FBPA Giardia inh)
O=c1c2c3c(sc2ncn1/N=C/c1ccco1)CCCC3	Shiga inhibitor 76 (no result: Pf growth 96h)
O=C(NCc1ccc(Cl)cc1)c1n[nH]c([N+](=O)[O-])c1Cl	CHX counter 45, Shiga inhibitor 61, Pf growth 48h inconclusive
CCN(CC)C(=O)C1c2ccccc2Oc2ccccc21	Pf growth 96h 5.22µM
O=C1/C(=C/c2ccccc2)[C@@H](NC2CCCCC2)c2ccccc21	none (no result: Pf growth 96h, FBPA Giardia inh, CHX counter, Shiga inhibitor, Pf growth 48h)
CCC(=O)Nc1ccc2c(c1)ncn2C	Pf growth 96h inconclusive
